# Source: PubChem BioAssay
# This is a sample that favours compounds with a hit; in the whole collection about 1.9% have one here.
# PKM2 activator: increases activity of human pyruvate kinase M2; P14618; purified PKM2, Kinase-Glo ATP luminescence, activation; response scale: 0% is enzyme alone, no compound; Potency, µM (highest dose often 57.5 µM), actives largely listed as activators; 260,000 compounds, 0.34% hits; also: nearly all actives have a fitted effect of over 55% in size
#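 Purified hPK-M2 (>95%) run at intermediate activity with 0.1 mM ADP and 0.5 mM PEP in 50 mM imidazole pH 7.2, KCl, MgCl2; 1 h room temperature. ATP formed read by Kinase-Glo luminescence; normalized to uninhibited and no-enzyme controls.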
# Pin1 inh: human Pin1 inhibition; Potency, µM (titrated, usually from 115 µM), usual class: inhibitors; Q13526; Pin1 FP peptide displacement, HiFluor488, 10 min; 390,000 compounds, 0.009% hits; active = well fitted inhibition curve with a large enough effect in the polarisation, with a control signal flat, not every such curve was filed as active; inconclusive = small, poorly fitted or top-dose-only effect, or effect the other way, or a change in a side signal; inactive = no such curve, though single readings can be large or run the other way; the % refers to the polarisation
# Target sequence (Q13526 whole entry, looked up): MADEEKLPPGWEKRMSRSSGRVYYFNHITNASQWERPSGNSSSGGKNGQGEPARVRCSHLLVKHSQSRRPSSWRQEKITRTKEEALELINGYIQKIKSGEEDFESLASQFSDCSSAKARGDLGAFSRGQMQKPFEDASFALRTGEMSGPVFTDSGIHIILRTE
# IL-2 act: activates IL-2 in a cell-based reporter assay; IL-2 activation reporter assay, cell-based qHTS; stimulated with anti-CD3/CD4/CD28 beads; in transgenic mouse T cells; activation, % (series mostly up to about 46 µM); 360,000 compounds, 0.065% hits; AID 652025; in the data active = activation above about 50%; inconclusive = mostly about 30% to 49%
#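 EGFP and DsRed fluorescence is measured by plate cytometry in unstimulated transgenic mouse T cells exposed to compound for 60 minutes, then stimulated 18 hours at 37 degrees C with anti-CD3/anti-CD4 beads plus anti-CD28.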
# USP2a inh: USP2a (human) protease inhibition | O75604 | USP2 core, Ub-CHOP2 coupled fluorogenic reporter, 485/531 | Potency, µM (titrated, usually from 38.3 µM), actives largely listed as inhibitors | 330,000 compounds, 0.01% hits | AID 463254
#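 USP2 core (10nM final) preincubated 30min RT with compound in 20mM Tris-HCl pH 8.0, 2mM CaCl2, 2mM beta-mercaptoethanol, 0.05% CHAPS; 25nM Ub-CHOP2 plus 25nM reporter substrate added, fluorescence (Ex485/Em531) read after 60min.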
# ClpP mod: qHTS Assay for Activators of ClpP; AID 651965, 2013; ATP-dependent Clp protease proteolytic subunit (Bacillus subtilis (strain 168)), P80244; 340,000 compounds, 1.9% hits; Potency, µM (top dose mostly 57.5 µM); purified B. subtilis ClpP, FRET peptide cleavage, 20 min; active = well fitted falling curve with a large enough effect; inconclusive = small, poorly fitted or top-dose-only effect; inactive = no such curve, though single readings can be large or run the other way; also: the source files actives as falling curves though it sought activators and does not explain the sign; nearly all actives have a fitted effect of over 65% in size
# Target sequence (P80244 whole entry, looked up): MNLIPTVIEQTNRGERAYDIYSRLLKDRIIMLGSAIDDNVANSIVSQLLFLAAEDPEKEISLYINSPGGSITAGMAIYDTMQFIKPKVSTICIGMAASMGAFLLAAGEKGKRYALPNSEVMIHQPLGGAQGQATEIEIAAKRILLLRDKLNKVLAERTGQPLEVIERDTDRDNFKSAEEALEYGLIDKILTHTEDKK
#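 FRET quenching reversal measured ClpP activation: 10 microg/mL B. subtilis ClpP at pH 8 with the FRET-FV decapeptide, read at 430 nm after 320 nm excitation. The 20-min minus 0-min signal was scaled between DMSO/no-enzyme wells and ADEP (5.8 microM final).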
# a7 integrin act: integrin-mediated muscular dystrophy alleviation activation | alpha7betagal myoblasts, beta-gal FDG fluorescence, 48 h | 350,000 compounds, 0.064% hits | AID 624291 | Potency, µM (highest dose often 38.3 µM), usual class: activators; also: nearly all actives have a fitted effect of over 60% in size
#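 alpha7betagal+/- myoblasts (passage 13, 250/well) treated 48 h at 37C with compounds at 1:260 dilution of DMSO stock. Lysed, then beta-galactosidase activity read as FDG fluorescence (ex 480/em 540) after 30 min, with pre-read for autofluorescence.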
# ClpP validation: inhibits B. subtilis ClpP protease, hit validation; shares compounds with ClpP mod; purified B. subtilis ClpP, FRET-FV substrate cleavage, 20 min; Potency, µM (series often up to 57.5 µM), most hits filed as inhibitors; 470 compounds, 40% hits; also: nearly all actives have a fitted effect of over 70% in size
# Numbers stand for hits; 0 = inactive; ? = inconclusive; - = no result given; ! = repeats disagree; [ ] = another dose, or the depositor's remark. Unless noted, calls follow the shape of the dose curve; as a rule, active = well fitted curve in the direction sought with a large enough effect; inconclusive = small, poorly fitted or top-dose-only effect, or another doubt; inactive = no such curve, though single readings can be large; an effect the other way counts as inactive or inconclusive.
SMILES,PKM2 activator,Pin1 inh,IL-2 act,USP2a inh,ClpP mod,a7 integrin act,ClpP validation
CC(C)(C)C(=O)Nc1ccc(-c2nc3ccccc3s2)cc1,-,0,-,-,10µM,-,0
COc1c(C)cccc1C(=O)Nc1ccc(-c2nc3ccccc3s2)c(Cl)c1,-,0,-,-,7.9µM,-,0
Cc1ccc2nc(-c3ccco3)c(Nc3ccccc3)n2c1,0,0,0,0,3.16µM!,0,?
O=c1oc2ccccc2c2c1C1O[C@](c3ccsc3)(Cc3ccccc31)O2,0[11.5 µM],-,-,0[7.66 µM],-,-,-
O=C(NCc1ccccc1Cl)c1ccc(Nc2nc3ccccc3n3nnnc23)cc1,-,0,-,-,0,-,-
CCN1C(=O)[C@H]2[C@H]3[C@H](O)[C@H](O)CC(=O)[C@@H]3CC[C@H]2C1=O,-,-,-,-,0,-,-
O=C(Nc1cccc(Br)c1)c1cc(S(=O)(=O)N2CCCCC2)c[nH]1,-,0,-,-,0,-,0
CNC(=S)N(Cc1ccco1)Cc1cc2cc(OC)c(OC)cc2[nH]c1=O,0,0,0,0,-,0,-
Cc1ccccc1N(C)C1=N[S+](=O)([O-])c2ccccc21,-,0,-,-,-,-,-
NC(=O)c1ccc(NC(=O)COC(=O)C2(c3ccccc3F)CCCC2)cc1,0,0,0,0,0,0,-
O=C(Cc1ccc(NC(=O)N2CCSc3ncccc32)cc1)NCc1ccccc1Cl,-,0,-,-,0,-,-
COC(=O)Cn1ccc(-c2ccc(Cl)cc2)c(C#N)c1=O,0,0,0,0,0,0,-
CCn1c(-c2ccco2)n[nH]c1=S,0,0,0,0,?,0,-
O=[N+]([O-])c1ccc(C(c2sc3nc(-c4ccco4)nn3c2O)N2CCC3(CC2)OCCO3)cc1 (stereo unspecified),-,0,-,-,0,-,-
Cc1ccc(Cl)cc1NC(=O)CCc1c(C)nc2c3cccnc3nn2c1C,-,0,-,-,3.5µM,-,19µM
COc1cccc(CC(=O)N2CCc3nc(-c4ccc(OC)cc4C)c4c(c3C2)CO[C@@H](c2ccccc2)C4)c1,0[11.5 µM],-,-,-,-,-,-
O=c1cc(-c2ccco2)oc2ccc(Cl)cc12,0,?,0,0,2.8µM,0,?
O=C(CNC(=O)c1ccccc1Cl)OC(C(=O)Nc1cc(C(F)(F)F)ccc1Cl)c1ccccc1 (stereo unspecified),-,0,-,-,-,-,-
Cc1cc(N2CCOCC2)n2ncc(-c3ccc(Cl)cc3)c2n1,0,0,0,0,-,0,-
COc1ccc(-c2nc3ccccc3s2)cc1NC(=O)c1ccc(F)cc1,-,0,-,-,0,-,22µM
COC(=O)c1ccc(-c2ccc(C3C4C=CCC(C)C4C(=O)N3Cc3ccccc3)c(F)c2)cc1 (stereo unspecified),-,0,-,-,-,-,-
C=CCOC(/C=C/c1ccccc1)C[Si](C)(C)C (stereo unspecified),-,0,-,-,-,-,-
O=C(O)C1=CC(=C(c2ccc(O)c(C(=O)O)c2)c2ccc(O)c(C(=O)O)c2)C=CC1=O,-,-,-,1.12µM,0,-,?
CC(=O)Nc1ccc(S(=O)(=O)Nc2nc3ccccc3nc2Nc2ccc3ccccc3c2)cc1,0,?,0,0,3.5µM,0,?
Cc1cc(-c2ccccc2)c2nncn2n1,0,0,0,0,7.9µM,0,22µM
SMILES,PKM2 activator,Pin1 inh,IL-2 act,USP2a inh,ClpP mod,a7 integrin act,ClpP validation
Fc1cc(F)c2nc(Nc3nc4cc5c(cc4s3)OCO5)sc2c1,?,?,0,0,8.9µM,0,?
COc1cccc(NC(=O)c2cc([N+](=O)[O-])ccc2NCc2cccnc2)c1,0,0,0,0,0,0,0
CCN(Cc1ccccc1)C(=O)Cn1c(=O)n(Cc2ccccc2)c(=O)c2c1c1cc(OC)ccc1n2C,-,0,-,-,0.71µM,-,27µM
Nc1ccc(C(=O)Nc2ccc3nc(-c4ccncc4)[nH]c3c2)cc1,0,0,0,0,0,?,-
CC(O)COCC1OC2OC3C(COCC(C)O)OC(OC4C(COCC(C)O)OC(OC5C(COCC(C)O)OC(OC6C(COCC(C)O)OC(OC7C(COCC(C)O)OC(OC8C(COCC(C)O)OC(OC1C(OCC(C)O)C2OCC(C)O)C(OCC(C)O)C8OCC(C)O)C(OCC(C)O)C7OCC(C)O)C(OCC(C)O)C6OCC(C)O)C(OCC(C)O)C5OCC(C)O)C(OCC(C)O)C4OCC(C)O)C(OCC(C)O)C3OCC(C)O (stereo unspecified),-,-,-,-,0,-,-
CCN(CC)S(=O)(=O)c1cccc2c(N(C)C)cccc12,0,0,0,0,3.5µM,0,0
O=C(NCc1ccccc1)C(c1ccc(C(F)(F)F)cc1)n1c(=O)c(-c2cc3ccccc3[nH]2)nc2ccccc21 (stereo unspecified),-,-,0,-,0,-,0
CN(C)S(=O)(=O)Oc1ccccc1C(=O)Nc1cccc(C(F)(F)F)c1,0,0,0,0,0,0,0
O=C(NCCCc1cnc[nH]1)NCCCN(Cc1ccc(Cl)cc1)c1ccc(Br)cn1,-,0,-,-,0,-,-
Cc1cccc(C)c1NC(=O)COC(=O)COc1ccc2c(C)cc(=O)oc2c1,0,0,0,0,0,?,0
CC(=O)Nc1ccc2c(c1)nc1n2CCSC1,0,0,0,0,0,0,0
c1ccc2c(N3CCOCC3)nc(N3CCOCC3)nc2c1,0,0,0,0,3.16µM,0,24.3µM
COc1cc2ccccc2cc1C(=O)Nc1ccc(Br)cn1,0,0,0,0,3.5µM,0,?
O=c1c(-c2cc3ccccc3[nH]2)nc2ccccc2n1C(CCc1ccccc1)c1nc2ccccc2[nH]1 (stereo unspecified),-,-,0,-,0,-,0
Cc1cc(NCCO)c2ccccc2n1,0,0,0,0,0,0,-
COCCn1cc(C(=O)N2CCCC(C)C2)c2c3ccccc3n(C)c2c1=O (stereo unspecified),0,0,0,0,3.2µM,0[7.66 µM],15µM
c1ccc2nc(-c3ccc(N4CCOCC4)cc3)ccc2c1,0,0,0,0,0,0,0
CC(C)(C)C1CCc2c(sc(NC(=O)c3ccco3)c2C(N)=O)C1 (stereo unspecified),0,0,0,0,0,0,31µM
COc1ccc(N2C(=O)NC3CC2(C)Oc2ccc(Br)cc23)cc1OC (stereo unspecified),0,0,0,0,0,0,0
COc1cccc(N2CCN(c3ncnc4c3c(-c3ccccc3)cn4-c3cccc(C(F)(F)F)c3)CC2)c1,-,0,-,-,3.98µM,-,21.7µM
COc1ccc(C2C3C=CCC(c4cccc(/C=C/c5ccccc5)c4)C3C(=O)N2Cc2ccccc2)cc1Cl (stereo unspecified),-,0,-,-,-,-,-
O=C(c1cnn(C(=O)c2ccccc2)c1)c1ccccc1O,0,0,0,0,0,0,0
COc1ccc(-c2cc(C(=O)N(C)CC(=O)Nc3cccc(F)c3)c3ccccc3n2)cc1,-,0,0,0,6.3µM,0,24µM
NC(=O)C1CCN(c2nccc(-c3ccc4c(c3)OCCO4)n2)CC1,-,0,-,-,-,-,-
CCOc1ccccc1-c1nc2c([nH]1)c(=O)n(C)c(=O)n2C,0,0,0,0,3.55µM,0,21.7µM
Cc1nc(C#N)nc(Oc2ccccc2)c1Cl,-,-,-,-,0,-,-
COc1cccc2c1cc1c(=O)n(CC(=O)N3CCC(C)CC3)nc(C)n12,-,0,0,0,2.51µM!,0,4.85µM
